PubChem BioAssay (NCI)
This is part of a sample that, as a whole, favours compounds with a hit. Of some 83,000 tested, about 20% had one in any assay.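 Plates (96-well) were seeded with cells, treated with compound at one concentration, and incubated for 48 hours before percent growth was determined.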 A number with no mark means an inactive call. Calls of active or inactive are those of the source.

The compounds below were run on TK-10 renal (assay: NCI-60 one-dose screen, 48 h (100 = growth as untreated, 0 = no growth, -100 = all killed)). Conditions: 10 µM.
Method: Growth inhibition of the TK-10 human tumor cell line is measured as a screen for anti-cancer activity. Cells are grown in 96 well plates and exposed to the test compound for 48 hours. Compounds are tested at a single concentration, which is 10^-5 M for most compounds. The reported endpoint is percent growth (GI% or GIPRCNT), where numbers from 0 - 100% represent growth inhibition, and numbers from -100% - 0 represent cell death. For example, a value of 40 represents 60% growth inhibition. A value of 0 means no net growth occurred over the course of the experiment. A value of -40 indicates 40% of cells at the beginning of the experiment died by the end of the experiment. A value of -100 means all cells are dead at the end of the experiment.
NCI-60 Human Tumor Cell Lines Screen was performed using the standard one-dose NCI protocol, which is described in more detail at https://dtp.cancer.gov/discovery_development/nci-60/default.htm.
Compounds with GIPRCNT values below 10 were considered active. Activity score was based on GIPRCNT using the following formula: […]
Score is 0 for GIPRCNT values of 100 or above, 50 for GIPRCNT values of 0, and 100 for GIPRCNT values of -100.
`Cc1ccc(/C=C/C(=O)c2ccc(S(=O)(=O)NCCNc3nc(Nc4ccc(F)cc4)nc(N(C)C)n3)cc2)cc1` gave a growth of 100%.
`CN1C(=O)N(C)C2SC(N/N=C/c3ccccc3)=NC21` (stereo not given) gave a growth of 87.4%.
`O=C(c1ccc(O)cc1)C1[C@H](c2ccccc2Br)[C@@H](c2ccccc2)NC12C(=O)Nc1ccc(Br)cc12` (stereo not given in full) gave a growth of 76.2%.
`O=C(Nc1cccc(-c2cn(-c3ccc4oc(=O)ccc4c3)nn2)c1)Nc1cc(C(F)(F)F)cc(C(F)(F)F)c1` gave a growth of 50.9%.
With `COc1ccc2ncc(C#Cc3cncc(C(=O)Nc4ccc(CN5CCN(C)CC5)c(C(F)(F)F)c4)c3)n2n1` the growth was -76% (active).
For `O=S(=O)(c1ccc(Cl)cc1)c1nc(-c2ccccc2)oc1S(=O)(=O)c1ccc(Cl)cc1`, the growth was 97.8%.
In the case of `O=c1c2ccccc2nc(COc2ccccc2)n1/N=C/c1ccc(N2CCOCC2)cc1`, the growth is reported as 81.6%.
For `COc1ccc(CN2[C@H](C(=O)NCc3ccc(C(=O)NO)cc3)Cc3c([nH]c4ccccc34)[C@H]2C2CC2)cc1`, the growth was 53.2%.
With `Cc1ccc(-c2nc(Nc3ccccc3C(=O)O)c3ccccc3n2)cc1` the growth was 58.9%.
For `CO[C@H]1CSS[C@@H]1Cn1nc(-c2ccc(Oc3ccccc3)cc2)c2c(N)ncnc21`, the growth was 0.0625% (active).
`COc1ccccc1[C@H]1C(C(=O)c2ccc(Cl)cc2)C2(N[C@@H]1c1ccccc1)C(=O)Nc1ccccc12` (stereo not given in full) was tested, and the growth was 8.59% (active).
In the case of `CC(C)c1ccc(C(=O)Nc2sc3c(c2C(N)=O)CCC(=O)C3=O)cc1`, the growth is reported as 125%.
`CCOc1ccc(Nc2nc3ccccc3nc2Nc2ccc(OCC)cc2)cc1` was tested, and the growth was 72%.
For `CC(=O)c1cc(C(=O)c2ccc3c(c2)NC(=O)CO3)n2ccc3ccccc3c12`, the growth was 78.2%.
`Nc1nc(Nc2ccc(Cl)cc2)n(Cc2cccc(Br)c2)n1` was tested, and the growth was -3.35% (active).
In the case of `Cc1ccc2nc(-c3ccc(-c4nnc(SCC(=O)Nc5ccc(Cl)cc5)o4)cc3)[nH]c2c1`, the growth is reported as 38.1%.
`CC1(C)CC[C@]2(C(=O)N3CCOCC3)CC[C@]3(C)C(=CC[C@@H]4[C@@]5(C)CC[C@H](NCO)C(C)(C)[C@@H]5CC[C@]43C)[C@H]2C1` was tested, and the growth was -82% (active).
`Cn1c(O)c(N=Nc2nc(-c3cc4ccccc4oc3=O)cs2)c2cc(Br)ccc21` showed a growth of 56.8%.
With `C/C(=N\N=C\c1ccc(N(C)C)cc1)c1ccc2c(c1)Nc1ccccc1S2` the growth was 70.6%.
For `CN1CCN(c2ccc(Nc3nc(N4CCN(S(=O)(=O)c5ccc(F)cc5)CC4)c4sccc4n3)cc2)CC1`, the growth was -77.9% (active).
With `COc1ccc(N(C)c2cc(C#N)nc3ccccc23)cc1/C=C/C(=O)NO` the growth was 23.7%.
`C=C1CCC2C3(C)COC(c4cccc(F)c4)OC3CCC2(C)C1CC(O)C1=CCOC1=O` (stereo not given) showed a growth of 113%.
Work on `O=C(N/C(=C1/OCCN1Cc1ccccc1)[P+](c1ccccc1)(c1ccccc1)c1ccccc1)c1ccccc1` yielded a growth of 26.1%.
In the case of `CNC(=O)c1cccc(N2CCc3c2ccc(NC(=O)Nc2ccc(N4CCN(C)CC4)c(C(F)(F)F)c2)c3F)c1`, the growth is reported as -94.7% (active).
For `CN1CCN(Cc2ccc(C(=O)Nc3cccc(Nc4ccc5c(O)cccc5n4)c3)cc2C(F)(F)F)CC1`, the growth was -21% (active).
With `O=C(CSc1nnc(-c2c[nH]c3ccccc23)n1-c1ccccc1)Nc1ccc(C(=O)/C=C/c2cccc([N+](=O)[O-])c2)cc1` the growth was 115%.
`CC(C)(C)c1ccc(NCc2cn(-c3ccc(C(=O)O)cc3)nc2-c2ccc(C#N)cc2)cc1` gave a growth of 86.3%.
Compound `C/C(=N\N=C\c1ccc(Cl)c([N+](=O)[O-])c1)c1ccc2c(c1)Nc1ccccc1S2` has a growth of 77%.
In the case of `CC(=O)Nc1ccc(-c2cn(-c3cccc(C(=O)Nc4cc(CN5CCOCC5)cc(C(F)(F)F)c4)c3)nn2)cn1`, the growth is reported as -99.3% (active).
Compound `O=C(CSc1nnc(-c2ccc3nc(-c4ccc(Cl)cc4)[nH]c3c2)o1)Nc1ccc(Cl)cc1` has a growth of 50.7%.
`O=c1oc2ccc(-c3ccc(F)cc3F)cc2c(=O)n1-c1ccc(Cl)c(C(F)(F)F)c1` gave a growth of 15.3%.
For `O=C(O)CCCCCCCCCCN1C(=O)/C(=C/c2cnc(-c3ccc(Cl)cc3)s2)SC1=S`, the growth was 58.2%.
In the case of `COc1ccc(/C(C)=N/N=C2C(=O)N(C)c3ccc(Br)cc32)cc1S(N)(=O)=O`, the growth is reported as 105%.
Work on `O=c1cc(-c2ccccc2)oc2cc(OCCCNCc3ccccc3)cc(O)c12` yielded a growth of 37.3%.
`CN1C/C(=C\c2ccc(O)cc2O)c2[o+]c3cc(O)ccc3cc2C1` showed a growth of 82.4%.
With `O=C(c1ccc([N+](=O)[O-])c([N+](=O)[O-])c1O)n1[nH]c(=O)c2ccccc2c1=O` the growth was 120%.
With `COc1cc2c3c(n(CCCNCCO)c(=O)c2cc1OC)-c1nc2c(cc1C3=O)OCO2` the growth was 85.5%.
With `O=S(=O)(Nc1ncccn1)c1ccc(-n2c(-c3ccc(Br)cc3)nc(-c3ccccc3)c2-c2ccccc2)cc1` the growth was 56.7%.
Compound `Cc1ccc(C(=O)NCCCNc2nc(Nc3ccc(N4CCN(C)CC4)cc3)nc3ccsc23)cc1` has a growth of 87.2%.
With `CCCCCc1ccc(S(=O)(=O)N(C(C)=O)c2cc(-c3csc(N(C)C(C)=O)n3)ccc2N2CCN(C)CC2)cc1` the growth was 76.7%.
